The whole screen tested about 410,000 compounds, of which about 18,000 (4.4%) were called active. Inconclusive results (about 7%) are left out. Rule as the data show it: active = activity change below about -60%; inconclusive = no clear call, values can overlap the other calls; inactive = above about -39%. The list comes from a sample in which actives are over-represented; it also holds similar structures and randomly drawn compounds.
test: qHTS Assay for inhibitors of the human cytomegalovirus (HCMV); conditions: HFF cells, HCMV-luciferase reporter, 72 h; at 57.5 µM; stronger effect = lower value
Summary of the method: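 Two-dose cell screen: HFF monolayers treated with compounds and infected with luciferase-expressing HCMV at 1 PFU/cell, 72 h at 37C, then lysed for luciferase measurement.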
% is scaled to controls: 0 for no effect and ±100 for the full control effect.

Structure (SMILES)	activity change, negative = inhibition
NS(=O)(=O)c1ccc(CCNC(=O)c2ccc(Cl)c(S(=O)(=O)N3CCCCCC3)c2)cc1	-69.2% (active)
COc1ccc(CCNC(=O)c2cnc3sc(N4CCCCCC4)nn3c2=O)cc1OC	0.444% (inactive)
CCc1ccccc1NC(=O)Cn1c(=O)n(-c2cccc(C)c2)c(=O)c2c1c1cc(OC)ccc1n2C	-23.1% (inactive)
CC(NCc1nc2ccccc2n1C)C12CC3CC(CC(C3)C1)C2 (stereo unspecified)	-65.6% (active)
CCN(C(=O)c1cc([N+](=O)[O-])ccc1NCc1cccnc1)c1ccccc1	-61.2% (active)
O=C(NCc1ccc(F)cc1)c1ccc2nc(N3CCCCC3)sc2c1	65.5% (inactive)
COc1cc(CNC(=O)c2cc3n(n2)CCCN(Cc2cccc(F)c2)C3=O)cc(OC)c1OC	-12.3% (inactive)
CCC(=O)c1ccc(OCC(O)Cn2nc(C)c(C(C)=O)c2C)cc1 (stereo unspecified)	-74.9% (active)
CCn1cc(NC(=O)Nc2ccc(OC)c(OC)c2)c(C(N)=O)n1	-11.8% (inactive)
CCC(=O)N1CCc2cc(S(=O)(=O)NC(Cc3ccccc3)C(=O)NCc3ccccc3)ccc21 (stereo unspecified)	-22.7% (inactive)
CCOc1ccc(S(=O)(=O)N2CCCCC2)cc1NC(=O)CN1CCCC1c1cccs1 (stereo unspecified)	-90% (active)
Cc1ccccc1CNC(=O)Cn1c(C)c2cnn(-c3ccccc3)c(=O)c2c1C	-13% (inactive)
O=C(CN1CCN(c2ccccc2O)CC1)NC(=O)NCc1ccccc1	-4.33% (inactive)
CC(C)(C)c1ccc(C(=O)N2CCC(c3nc(-c4ccc(S(=O)(=O)N5CCCC5)cc4)no3)CC2)cc1	-35.7% (inactive)
O=S(=O)(NCCc1ccc(Cl)cc1)c1cccs1	-79.1% (active)
CCOc1ccc(N(CC(=O)NCCc2ccc(OC)cc2)S(C)(=O)=O)cc1	-24% (inactive)
CC(=O)N1CCc2cc(Br)cc(S(=O)(=O)CCC(=O)NCCc3ccc(Cl)cc3)c21	-23.8% (inactive)
O=C(NC1CCN(Cc2ccccc2)CC1)c1cc(Br)c(Br)[nH]1	-22.7% (inactive)
CCn1c2ccccc2c2nnc(SCC(=O)O)nc21	-4.51% (inactive)

Structure (SMILES)	activity change, negative = inhibition
Cc1ccc(OCCSc2nc(-c3cccs3)nc3cc(=O)[nH]n23)cc1Cl	22.8% (inactive)
COc1cc(OC)cc(-c2nc3nc(C)c(CCC(=O)Nc4ccccc4)c(C)n3n2)c1	4.64% (inactive)
COc1ccc(-c2nc(SCC(=O)N3CCCCC3C)n[nH]2)cc1 (stereo unspecified)	1.78% (inactive)
Cc1c(Cl)c([N+](=O)[O-])nn1CCCC(=O)NC(C)c1ccccc1 (stereo unspecified)	46.9% (inactive)
CCOC(=O)C1=C(c2ccccc2)N=C2SCC(=O)N2C1c1ccc(O)c(OC)c1 (stereo unspecified)	9.04% (inactive)
Cc1cccc(-c2nc(SCc3ccc(Br)cc3)n3[nH]c(=O)cc3n2)c1	-0.292% (inactive)
CC(=O)Nc1ccc(NC(=O)CC2CCCC2)cc1	-33.3% (inactive)
CCCCN(CC)CCCNC(=O)c1nn(C)c2c1CS(=O)(=O)c1ccccc1-2	-8.91% (inactive)
O=C(CSc1nnc(SCc2ccc(Cl)cc2)s1)N/N=C/c1ccccc1Cl	13.9% (inactive)
O=c1c(NCc2cccs2)nccn1-c1ccccc1	54.2% (inactive)
COc1ccc(NC(=O)c2sc3nc(-c4cc5cccc(OC)c5oc4=O)[nH]c(=O)c3c2C)cc1	-14.2% (inactive)
Cc1ccc(Cn2nnc3c(=O)[nH]c(C4CCN(S(=O)(=O)/C=C/c5ccccc5)CC4)nc32)cc1	48.5% (inactive)
COc1ccc(S(=O)(=O)N2CCN(c3ncnc4c(-c5ccccc5)nsc34)CC2)cc1	3.62% (inactive)
Cc1ccc(NC(=O)c2oc3ccccc3c2NC(=O)Cc2cccs2)cc1	14.9% (inactive)
CCCOc1ccc(Cc2c(O)nc(SC)[nH]c2=O)cc1C	15.7% (inactive)
O=C(NNS(=O)(=O)c1ccccc1)c1cnn(-c2ccc(Cl)cc2)c1C(F)(F)F	2.04% (inactive)
COc1ccc(C(=O)/C=C/c2cccnc2)c(OC)c1	-71.6% (active)
COc1ccc(OC)c(CNC(=O)c2c3c(nc4ccccc24)C(=O)N(C2CCCCC2)C3)c1	18.7% (inactive)
Cc1ccc2c(c1)N(CC(=O)N1CCCC(C)C1)C(=O)CO2 (stereo unspecified)	-22.2% (inactive)

Structure (SMILES)	activity change, negative = inhibition
COc1cc(C(=O)N(Cc2ccc(C(C)C)cc2)C2CCS(=O)(=O)C2)cc(OC)c1OC (stereo unspecified)	11.7% (inactive)
Cc1cccc(C)c1NC(=S)N1CCCCCC1	-64.3% (active)
C/C(=N/NC(=O)c1ccn(C)n1)c1ccncc1	22.2% (inactive)
CCc1nnc(NC(=O)CSc2nnc(COc3ccc(C#N)cc3)n2-c2ccccc2)s1	42.5% (inactive)
COc1ccc(Cl)cc1NC(=O)Cn1c(=O)c2ccccc2n2nncc12	11.9% (inactive)
Cc1cc(C)cc(OC(C)C(=O)Nc2nc3c(s2)CCCC3)c1 (stereo unspecified)	-26.6% (inactive)
COc1cc(C)ccc1OCCSc1nc2ccc(NC(=O)c3ccc(C)cc3)cc2s1	24.3% (inactive)
O=C(NC1CCC(O)CC1)c1ccc(S(=O)(=O)NCc2ccco2)cc1 (stereo unspecified)	-14.7% (inactive)
O=C(NCCc1ccc(F)cc1)c1ccc(S(=O)(=O)N2CCCCC2)cc1	-3.57% (inactive)
Cc1ccc(C(C)C)cc1OCCN1CCCC1	2.84% (inactive)
Cc1ccc(NC(=O)C2CCC(C(C)(C)C)CC2)cc1S(=O)(=O)N1CCOCC1 (stereo unspecified)	-25.3% (inactive)
COC(C(=O)NCc1ccccc1C)c1ccccc1 (stereo unspecified)	-7.11% (inactive)
Cc1cc(C)cc(OCC(=O)Nc2c(C(=O)c3ccccc3)oc3ccccc23)c1	0.353% (inactive)
Oc1ccccc1-c1cc(-c2ccc(Cl)cc2)n[nH]1	-20.6% (inactive)
O=C(Cc1ccccc1)Nc1sc2c(c1C(=O)Nc1ccc(Br)cc1)CCC2	5.03% (inactive)
O=[N+]([O-])c1cnc2ccc3ccccc3c2c1	-96.3% (active)
COc1ccc(-n2c(=O)c3ccccc3n(Cc3ccccc3Cl)c2=O)cc1	7.59% (inactive)
CN1c2ccc(Cl)cc2-c2nc(SCC(=O)Nc3cc(F)ccc3F)ncc2S1(=O)=O	-32.3% (inactive)

From PubChem BioAssay AID1259415 (National Center for Advancing Translational Sciences (NCATS), 2018)
